Only some compounds are listed: those with a hit (about 0.9% of all), similar ones and a draw of the others.
E coli growth-1: E. coli V3065 growth inhibition, primary screen, counter-screen for AddAB inhibitor project, absorbance, OD600; inhibition, % at 11.9 µM; 0.27% of 330,000 active; AID 449728, 2010; 18 h;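 active = inhibition above the campaign's mean inhibition across all tested compounds plus 3 SD, cut at about 9.9% in these data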;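 also: uninfected addAB+ strain grown without phage in ampicillin broth; 0% = DMSO wells and 100% = ciprofloxacin 0.95 µg/ml wells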
AddAB inh: growth inhibition of E. coli expressing H. pylori AddAB, primary screen, AddAB inhibitor project, absorbance | inhibition, % at 11.9 µM | 0.29% of 330,000 active; in the data active = inhibition above about 12%;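 also: 0% = vehicle wells of infected cells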
E coli growth-2: E. coli growth inhibition, primary screen, OD600 | Escherichia coli growth, 23 h; active compounds read low | OD600 absorbance (test concentration not listed) | 0.21% of 330,000 active;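 active = OD600 absorbance below the run mean of sample wells minus 3.6 SD, in any replicate, cut at about 0.56 in these data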
Calb FLC: C. albicans growth inhibition with fluconazole, primary screen, CaCi-2 strain, Alamar Blue fluorescence. C. albicans CaCi-2 (fluconazole-resistant clinical isolate) + fluconazole, 48 h. growth inhibition, % (concentration not given with the values). 0.57% of 300,000 active;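 active = growth inhibition above about 58% in most replicates, limit read from the data, passing the limit was not always enough; inconclusive = exactly half the replicates above a set limit; inactive = most replicates below a set limit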;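 also: all wells also contain fluconazole at 8 µg/ml as a sub-toxic cotreatment; 0% = median of DMSO wells and 100% = median of geldanamycin control wells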
Tat export inh: E. coli Tat export inhibitors, primary screen, MC4100, TorA-mCherry reporter, fluorescence, single point; inhibition, % at 10 µM; 0.036% of 340,000 active;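 active = mean replicate inhibition at least 50% and at least half of replicates individually reaching 50%; inconclusive = only one of the two criteria met; inactive = neither criterion met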;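 also: exported cargo escapes ClpAP degradation while cytoplasmic cargo is degraded and loses fluorescence; 0% = median of neutral control wells and 100% = median of NaSCN control wells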
phage Ecoli inh: growth loss of phage-infected E. coli, primary screen, RecBCD inhibitor project, absorbance, with phage, HTS | inhibition, % at 11.9 µM | 0.26% of 360,000 active | AID 651602, 2012; in the data active = inhibition above about 11%
AddAB confirm: growth loss of phage-infected E. coli expressing H. pylori AddAB, confirmation, AddAB inhibitor project, absorbance, E. coli V3065, T4 phage, triplicate; shares compounds with AddAB inh; OD; T4 phage with gene 2 nonsense mutations; inhibition, % at 11.9 µM; 64% of 880 active; AID 488942, 2010;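 active = mean inhibition above a set limit taken from the earlier primary screen, cut at about 13% in these data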;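 also: higher means less bacterial growth since AddAB block lets phage replicate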
RecBCD counter: growth loss of RecBCD+ E. coli with mutant T4 phage, counter-screen for AddAB inhibitor project, absorbance, V66 E. coli; OD growth; inhibition, % at 11.9 µM; 73% of 880 active; shares compounds with AddAB inh;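 active = mean inhibition above the mean of solvent-only control wells plus 3 SD, cut at about 4% in these data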;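 also: optical density read after an 18 h incubation at 37 °C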
bact viab count: bacterial viability inhibition counter-screen, confirmation, counter-screen for AddAB inhibitor project, absorbance; inhibition, % at 11.9 µM; 35% of 880 active; shares compounds with AddAB inh; absorbance (AddAB counterscreen); in the data active = inhibition above about 25%
RecBCD conf: growth loss of phage-infected RecBCD+ E. coli, confirmation, RecBCD inhibitor project, absorbance, E. coli V66, T4 gene 2 phage. shares compounds with phage Ecoli inh. E. coli V66 + T4 2- phage, growth OD. inhibition, % at 11.9 µM. 45% of 890 active. AID 651982, 2013;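 active = mean inhibition over triplicates exceeding the hit threshold derived in the original primary screen, cut at about 11% in these data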
Ecoli viability: E. coli viability inhibition, counter-screen for RecBCD inhibitor project, absorbance, high throughput; inhibition, % at 11.9 µM; absorbance (OD) growth; 29% of 890 active; AID 651983, 2013; shares compounds with phage Ecoli inh; in the data active = inhibition above about 20%;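 also: E. coli strain V66 grown with compound alone and no phage infection; 0% = bacteria with DMSO vehicle only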
AddAB counter: growth loss of phage-infected AddAB-carrying E. coli, confirmation, counter-screen for RecBCD inhibitor project, absorbance, E. coli V3065, T4 phage | shares compounds with phage Ecoli inh | E. coli expressing H. pylori AddAB + T4 phage, OD growth; gene 2 mutant T4, recBCD-deleted host | 45% of 890 active | inhibition, % at 11.9 µM;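 active = mean inhibition above the solvent-only control wells' mean plus 3 SD, cut at about 22% in these data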;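 also: higher means less bacterial growth from phage killing when AddAB is blocked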
The depositor's hits bear a star; ? = inconclusive; . = no result given.

SMILES	E coli growth-1	AddAB inh	E coli growth-2	Calb FLC	Tat export inh	phage Ecoli inh	AddAB confirm	RecBCD counter	bact viab count	RecBCD conf	Ecoli viability	AddAB counter
CC(=O)N(O)CCCCCNC(=O)CCC(=O)N(O)CCCCCNC(=O)CCC(=O)N(O)CCCCCN	22.4*	18.3*	.	.	5.3	17.3*	6.7	13.3*	2.7	3.4	6.8	13.6
Cc1ccc(CN2CCN(N=Cc3cc([N+](=O)[O-])ccc3Cl)CC2)cc1	.	.	0.732	.	.	.	.	.	.	.	.	.
Nc1ncnc2c1ncn2[C@H]1CC[C@@H](CO)O1	75.3*	75.8*	0.365*	.	14.1	53.2*	94.4*	47.8*	88.5*	59.8*	55.1*	88.3*
Cc1ccc(C=NNC(=O)CN2CCN(Cc3ccccc3Cl)CC2)o1	.	.	0.643	.	.	.	.	.	.	.	.	.
O=C(Oc1ccc(Cl)c2cccnc12)N1CCOCC1	-0.6	3.6	0.666	-7.7	3.5	1.9	.	.	.	.	.	.
Brc1ccc(N/N=C(/N=Nc2nn[nH]n2)c2ccccc2)cc1	30.3*	29.7*	.	123.6*	15.0	26.3*	21.5*	25.9*	25.4*	21.0*	22.9*	27.6*
COC(=O)[C@@]12CCCN1C(c1ccc(-c3ccc4c(c3)OCO4)cc1)C1C(=O)N(C)C(=O)C12 (stereo partly drawn)	.	.	0.71	.	.	.	.	.	.	.	.	.
Cc1ccc(NC(=O)CN2C(=O)S/C(=C\c3ccccn3)C2=O)cc1	3.0	1.2	0.687	2.2	-17.0	2.8	.	.	.	.	.	.
CN(CC(Cc1ccccc1)N(CCN(CCc1ccccc1)N=O)N=O)N=O (stereo not drawn)	.	.	0.68	.	.	.	.	.	.	.	.	.
CCn1cc(C(=O)O)c(=O)c2cc(F)c(N3CCN(C(=S)NC(=O)c4cccc(F)c4)CC3)cc21	98.9*	98.1*	0.0715*	-4.8	4.0	42.0*	100.1*	100.0*	100.2*	100.6*	101.4*	101.2*
CC(=O)NC(c1ccc2ccccc2c1)c1ccc2cccnc2c1O (stereo not drawn)	27.0*	29.5*	.	-4.4	-6.7	24.4*	28.4*	21.9*	20.2	16.0*	19.8*	31.9*
COc1ccc(OC)c(NC(=O)Nc2nnc(N3CCCCC3C)s2)c1 (stereo not drawn)	13.5*	12.9*	0.694	32.1	2.1	12.7*	1.5	17.2*	-1.8	10.3	12.1	-4.6
CC(/C=C/c1ccccc1)=NNC(=O)CSc1ccccn1	.	.	0.683	.	.	.	.	.	.	.	.	.
COC(=O)C(CC(C)C)N(Cc1ccccc1)S(=O)(=O)N(Cc1ccccc1)C(CC(C)C)C(=O)OC (stereo not drawn)	.	.	0.69	.	.	.	.	.	.	.	.	.
Cc1cccc(NC(=O)COC(=O)c2c(-c3ccccc3)noc2C)c1	.	.	.	.	.	12.6*	.	.	.	-1.0	-1.1	-0.7
Cc1cc(Cl)ccc1NNC(=O)c1cccs1	3.1	4.5	0.637	-14.3	-14.8	5.8	.	.	.	.	.	.
CC(C)C(=O)NC(c1ccco1)c1ccc2cccnc2c1O (stereo not drawn)	15.4*	16.1*	.	97.9*	-11.2	21.1*	5.6	14.7*	4.8	4.5	8.4	16.6
CC(=NNS(=O)(=O)c1ccc(Br)cc1)c1ccc(NC(=O)c2ccc(C)o2)cc1	.	.	0.767	.	.	.	.	.	.	.	.	.
CCn1cc(C(=O)O)c(=O)c2cc(F)c(N3CCN(C(=S)NC(=O)c4c(OC)cccc4OC)CC3)cc21	98.4*	98.9*	0.0695*	?	25.9	99.0*	98.8*	98.9*	99.1*	101.7*	102.5*	102.8*
COc1ccc(N/N=C/c2c(C(=O)O)ccc3ccccc23)cc1	16.0*	10.7	.	2.4	-4.7	11.2*	.	.	.	2.6	7.1	5.6
Nc1c(S(=O)(=O)c2ccccc2)c2nc3ccccc3nc2n1N=Cc1cccc(O)c1	.	.	0.762	.	.	.	.	.	.	.	.	.
CCn1cc(C(=O)O)c(=O)c2cc(F)c(N3CCN(C(=S)NC(=O)c4ccc(F)c(F)c4)CC3)cc21	97.6*	97.6*	0.0705*	?	91.2*	99.1*	99.6*	87.5*	99.4*	102.5*	103.5*	103.8*
O=C1C=C(c2cccc3c2sc2ccccc23)CC(c2ccc(F)cc2)C1 (stereo not drawn)	.	.	0.695	.	.	.	.	.	.	.	.	.
CCn1cc(C(=O)O)c(=O)c2cc(F)c(N3CCN(C(=S)NC(=O)c4ccccc4Br)CC3)cc21	98.7*	97.1*	0.067*	-4.5	11.4	94.0*	102.5*	22.3*	102.2*	100.6*	101.9*	102.1*
Cc1cc2ncn(/N=C/c3ccc([N+](=O)[O-])o3)c2cc1C	31.5*	85.8*	.	-4.2	3.2	13.6*	99.3*	11.6*	46.4*	5.3	7.5	57.4*
Nc1[nH]c(=O)ncc1F	19.3*	27.6*	0.677	.	-0.2	29.2*	44.7*	20.4*	43.9*	32.3*	24.1*	52.0*

Compound activity (PubChem)
